# Measured values: PubChem BioAssay (Tox21)
# Records with an inconclusive call do not appear. Where a call stands in place of a potency, no number is given. The source made the active and inactive calls. Calls come from the whole dose curve; as a rule, active = well fitted inhibition curve with a large enough effect in the signal ratio in the repeat runs, with a control signal flat; inconclusive = weak or mixed curves, or effect the other way; inactive = flat fitted curve, though single readings scatter; the % refers to the signal ratio.
# Biological target: D(2) dopamine receptor (Homo sapiens) (UniProt P14416)
# Assay: Dopamine D2 receptor (DRD2) small molecule antagonists, cell-based qHTS assay (AID 1963595)
# Details: HEK293-DRD2 cAMP HTRF antagonist mode; series mostly up to 92.4 µM
# Source text: National Center for Advancing Translational Sciences [NCATS]
# Division of Preclinical Innovation [DPI]
# U.S. Environmental Protection Agency [EPA]
# National Institutes of Environmental Health Sciences [NIEHS]
# National Toxicology Program [NTP]
# U.S. Food and Drug Administration [FDA]
# DRD2 is the D2 subtype of the dopamine receptor, which is coupled to Gi subtype of G protein-coupled receptor. This G protein-coupled receptor inhibits adenylyl cyclase activity. The DRD2-HEK293 cell line stably expressing D2 dopamine receptor can be used for screening agonists and antagonists of interactions between D2 and its ligands. The Hek293-DRD2 cAMP assay is based on HTRF technology. It measures changes of cAMP accumulation in response to Gi coupled GPCR activation or inhibition.
# Tox21 Assay Protocol Summary:
# DRD2-Hek293 cells were dispensed at 600 cells/3uL/well in 1536-well white plates using a Multidrop Dispenser. After the assay plates were incubated at a 37 C/5% CO2 incubator for 24 h, 1 uL of Ro20-1724 at final concentration of 0.1 mM was transferred to the assay plate by a Flying Reagent Dispenser. Following Ro20-1724 addition, 23 nL of compound dissolved in DMSO, positive controls or DMSO only was added to the assay plates via Wako pintool station. The assay plates were incubated at room temperature for 10 min. Next, 1 uL of mixture of NKH477 (final concentration at 200 nM) and quinpirole (final concentration at 12 nM) was added into the plates. After the assay plates were incubated at room temperature for an additional 30 min, 2.5 ul/well of cAMP-d2 and 2.5 ul/well of anti-cAMP-cryptate were added respectively into the assay plates using a Flying Reagent Dispenser. The plates were incubated at room temperature for 1 h. The fluorescence intensity in the plates was measured at 340 nm excitation and 665 & 620 nm emission by an Envision plate reader.
# Sequence of D(2) dopamine receptor (Homo sapiens) (P14416 whole entry, looked up): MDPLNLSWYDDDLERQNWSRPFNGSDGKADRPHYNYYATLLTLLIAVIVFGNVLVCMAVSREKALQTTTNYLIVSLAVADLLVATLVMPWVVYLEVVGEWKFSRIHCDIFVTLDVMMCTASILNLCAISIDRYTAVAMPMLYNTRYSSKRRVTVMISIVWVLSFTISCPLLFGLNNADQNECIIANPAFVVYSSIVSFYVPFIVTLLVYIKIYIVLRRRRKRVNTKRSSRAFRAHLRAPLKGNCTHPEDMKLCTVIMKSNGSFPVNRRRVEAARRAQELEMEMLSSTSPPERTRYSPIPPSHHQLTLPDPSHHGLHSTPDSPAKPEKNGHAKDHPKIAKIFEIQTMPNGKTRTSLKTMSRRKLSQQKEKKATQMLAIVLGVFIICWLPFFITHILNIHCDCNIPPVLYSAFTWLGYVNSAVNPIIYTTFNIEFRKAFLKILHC
Structure (SMILES),Potency,"activity change, negative = inhibition"
COc1c(N2CCNC(C)C2)c(F)cc2c(=O)c(C(=O)O)cn(C3CC3)c12 (stereo not given),inactive,–
Cc1nc(C2CCCCC2)c(-c2ccc(S(N)(=O)=O)c(F)c2)o1,inactive,–
N#CSc1ccc(N)c([N+](=O)[O-])c1,inactive,–
CC1=C2[C@@H]([C@H](C)CC[C@H]2/C=C(\C)C(=O)O)[C@H](O)C1,inactive,–
CCCCN(CCCC)C(C(N)=O)c1ccc(OC)cc1 (stereo not given),inactive,–
OCCN1CN(CCO)CN(CCO)C1,inactive,–
N#CCC(=O)NN,inactive,–
Cc1ccccc1C#N,inactive,–
COCCOCC(OC)OC,inactive,–
O=C(NCCCN1CCOCC1)c1ccc(Cl)cc1,inactive,–
Oc1ccc(Oc2ccccc2)cc1,inactive,–
N[C@H](C(=O)O)[C@@H](O)c1ccc(O)c(O)c1,inactive,–
CCCC(C)C(=O)OCC (stereo not given),inactive,–
CCCC1CCCC(=O)O1 (stereo not given),inactive,–
CCCCC(CC)COC(=O)CCCCCCCCC(=O)OCC(CC)CCCC (stereo not given),inactive,–
OCCN(CCO)CCN(CCO)CCO,inactive,–
O=c1c(O)c(O)c1=O,inactive,–
C/C(=N\O)c1ccc(OCC(=O)N2CCCCC2)cc1,inactive,–
CC(=O)Nc1ccc(N)cc1,inactive,–
CNC(=O)CN(CCN(CCN(CC(=O)[O-])CC(=O)NC)CC(=O)[O-])CC(=O)[O-].O.[Gd+3],inactive,–

Structure (SMILES),Potency,"activity change, negative = inhibition"
O=[N+]([O-])c1cccc(I)c1,inactive,–
Cc1nc(-c2ccc(OCC(C)C)c(C#N)c2)sc1C(=O)O,inactive,–
CC(=O)NC(=O)c1ccccc1O,inactive,–
O=C(O)c1cccc(N(Cc2cccnc2)c2ccc(OC(F)F)c(OC(F)F)c2)c1,inactive,–
CC(C)CCCC(C)NCCC(C)C (stereo not given),inactive,–
CCCCc1ccc2c(n1)[C@@H](c1ccc(OC)cc1C[C@H](C)C(=O)O)[C@H](C(=O)O)[C@H]2c1ccc2c(c1)OCO2,inactive,–
CC(C)(O)c1coc(S(=O)(=O)NC(=O)Nc2c3c(cc4c2CCC4)CCC3)c1,inactive,–
CC(=O)c1ccc(C(C)=O)cc1,inactive,–
O=CCCc1ccccc1,inactive,–
CCCCN1CCCC1C(=O)Nc1c(C)cc(C)cc1C (stereo not given),inactive,–
CCCCCC(=O)OCC,inactive,–
CCOC(=O)CCCCCCCCC(=O)OCC,inactive,–
CCN(CCO)CCCC(C)Nc1ccnc2cc(Cl)ccc12 (stereo not given),–,12.2% [at 8.38 µM] (inactive)
CC1CC(C)C(=O)C1=O (stereo not given),inactive,–
O=C(Oc1ccccc1)c1ccccc1C(=O)Oc1ccccc1,inactive,–
O=C(O)CCCc1c[nH]c2ccccc12,inactive,–
C=CC(C)(CCC=C(C)C)OC(=O)C(C)C (stereo not given),inactive,–
CC(O)COC(C)(C)C (stereo not given),inactive,–
C[C@H](O)C(=O)Nc1c(I)c(C(=O)NC(CO)CO)c(I)c(C(=O)NC(CO)CO)c1I,inactive,–
Nc1c2c(nc3c1CCC3)CCCC2,inactive,–
